Test results published in ChEMBL document CHEMBL3433997, “St. Jude Leishmania screening dataset” (2016).
Values joined by “and” are separate entries in the source; they are usually repeats but may differ in a detail not shown here. Equal values may be shown once.

Key:
Format in all cases: functional
[1] = target: Solute carrier family 2, facilitated glucose transporter member 1 (Homo sapiens) (UniProt P11166); experiment: ST_JUDE_LEISH: Cytotoxicity at 2uM final concentration against transgenic Leishmania Mexicana promastigotes LmGLUT1 that are glucose transport deficient and complemented with the human glucose transporter GLUT1. Activity is measured by DNA content using SYBR green in vitro
[2] = target: Hexose transporter 1 (Plasmodium falciparum) (UniProt O97467); experiment: ST_JUDE_LEISH: Cytotoxicity at 2uM final concentration against transgenic Leishmania Mexicana promastigotes LmPfHT that are glucose transport deficient and complemented with the Plasmodium falciparum hexose transporter. Activity is measured by DNA content using SYBR green in vitro
[3] = target: Glucose transporter (Leishmania mexicana) (UniProt O61059); experiment: ST_JUDE_LEISH: Cytotoxicity at 2uM final concentration against transgenic Leishmania Mexicana promastigotes LmGT2 that are glucose transport deficient and complemented with the L. Mexicana glucose transporter 2. Activity is measured by DNA content using SYBR green in vitro

Chain of Solute carrier family 2, facilitated glucose transporter member 1 (Homo sapiens) (P11166 whole entry): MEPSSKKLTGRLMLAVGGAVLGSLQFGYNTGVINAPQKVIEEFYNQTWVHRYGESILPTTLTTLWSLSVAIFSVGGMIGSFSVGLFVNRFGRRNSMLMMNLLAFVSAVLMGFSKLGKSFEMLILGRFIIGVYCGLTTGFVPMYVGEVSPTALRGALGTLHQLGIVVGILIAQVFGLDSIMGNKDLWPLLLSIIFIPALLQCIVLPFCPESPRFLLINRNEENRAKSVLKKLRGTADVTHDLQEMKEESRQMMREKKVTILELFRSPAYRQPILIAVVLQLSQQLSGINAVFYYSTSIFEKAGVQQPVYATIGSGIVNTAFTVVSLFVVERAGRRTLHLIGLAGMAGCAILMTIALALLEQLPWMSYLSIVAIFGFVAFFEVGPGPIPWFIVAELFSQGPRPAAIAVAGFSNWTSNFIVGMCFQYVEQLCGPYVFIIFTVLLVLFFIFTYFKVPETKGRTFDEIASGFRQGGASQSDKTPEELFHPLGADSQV

Structure (SMILES)	inhibition [1]	inhibition [2]	inhibition [3]
Cc1ccc(NC(=O)NC2CCN(c3ccnc4cc(Cl)ccc34)C2)cc1 (stereo not drawn)	0.94%	4.46%	2.34%
NC(=O)c1cccc(Nc2nccc(Nc3ccc(Oc4cccc5ccccc45)cc3)n2)c1	7.84%	7.66%	1.31%
CN(c1ccccc1C(=O)Nc1cc(Cl)ccc1Oc1ccccc1)S(=O)(=O)c1ccccc1	5.06%	4.53%	3.66%
CCN1CCN(CCCCNc2c3ccccc3nc3ccccc23)CC1	20.5%	8.76%	10.7%
COc1cccc(NC(=O)Nc2ccc(C)c(-c3ccc(C(=O)Nc4ccncc4)cc3)c2)c1	-1.55%	-1.72%	-0.17%
CCCc1cc(N2CCC(N3CCCC3)CC2)nc(Nc2ccc(OC)cc2)n1	1.06%	2.18%	0.63%
Cc1ccnc(NC(c2cccc(OCc3ccccc3)c2)c2ccc3cccnc3c2O)c1 (stereo not drawn)	0.07%	1.21%	-1.47%
Cc1ccc(-c2nc3cc(C(=O)NC4CCN(Cc5ccccc5)CC4)ccc3[nH]2)cc1	6.09%	2.07%	0.96%
CCOc1ccc(C(=O)Nc2cc(Cl)ccc2O)cc1Cl	-1.03%	0.11%	-1.5%
Cc1ccc(OC2CCN(CCCCC3(C)C(=O)Nc4ccccc43)CC2)cc1 (stereo not drawn)	4.24%	15.1%	9.07%
CCN(c1ccc(O)c(CN2CCCCC2)c1)c1ccc([N+](=O)[O-])cn1	2.79%	1.08%	0.72%
CCOC(=O)NC1=NC(C)(C)N(OCc2cccc3c2ccc2ccccc23)C(NC(=O)OCC)=N1	10.7%	11.1%	10.3%
CCCCOP(=O)(COc1ccc(CCN(CC(O)COc2cccc3[nH]c4ccccc4c23)CC(O)COc2cccc3[nH]c4ccccc4c23)cc1)C1CCCCC1 (stereo not drawn)	3.64%	0.57%	0.82%
Clc1cc(Nc2ncnc3sc(C#C[C@H]4CCCN4)cc23)ccc1OCc1cccnc1Cl	3.83%	4.71%	3.35%
COc1cccc(C23NC(=Nc4nc5ccccc5[nH]4)NC2(c2cccc(OC)c2)NC(=Nc2nc4ccccc4[nH]2)N3)c1 (stereo not drawn)	6.07%	4.74%	3.29%
Cc1nc(N)nc(N)c1OCc1cccc2c1ccc1ccccc12	3.53%	6.28%	2.84%
CCc1cn2c3c(cc(C(=O)N[C@@H](Cc4ccccc4)[C@H](O)CNC4CCOCC4)cc13)N(CC(F)(F)F)S(=O)(=O)CC2	2.22%	2.72%	0.88%
O=C(NCCNc1noc(-c2sccc2Br)n1)c1ccc(Cl)cc1	-1.4%	3.34%	-0.91%
CCOC(=O)c1[nH]c2cc(Cl)cc(Cl)c2c1/C=C/C(=O)Nc1ccc(-c2cnc(NC(C)=O)[nH]2)cc1	-1.61%	-2.31%	-1.73%
Cc1cc2[nH]c(-c3ccc(C(=O)NCCCN4CCN(c5cccc(Cl)c5)CC4)s3)nc2cc1Cl	3.07%	3.29%	2.02%
CCN(CC)c1ccc(NC(=S)NC2CCN(CCCCCNC(=O)/C=C/c3ccc(Cl)c(Cl)c3)CC2)cc1	5.28%	6.72%	6.22%
N#Cc1ccc2[nH]c(-c3ccccc3)nc2c1	7.3%	6.06%	5.78%
Oc1cccc(Nc2ccnc3cc(-c4cc5ccccc5o4)ccc23)c1	-0.71%	-0.27%	-2.34%
Clc1ncnc2scc(-c3ccc(Br)cc3)c12	7.74%	6.35%	3.52%

Structure (SMILES)	inhibition [1]	inhibition [2]	inhibition [3]
CCc1c[nH]c2c(N(c3ccccc3)S(C)(=O)=O)cc(C(=O)N[C@@H](Cc3ccccc3)[C@H](O)CNC(C)(C)CCCC(C)C)cc12	0.74%	1.65%	0.18%
COc1ccc(-c2cccc(NC(=O)c3ccc(Cl)cc3)c2)cc1CNC(C)C	3.8%	2.1%	-1.5%
O=C(Cc1c[nH]cn1)Nc1ccc(-c2cccc(-c3nc4cc(F)ccc4[nH]3)c2)cc1	1.49%	4.07%	2.01%
N#CN1CC[C@H](CS(=O)(=O)c2cccc(Br)c2)C1	6.21%	4.67%	2.05%
CC(C)NCc1cccc(-c2cccc(NC(=O)c3cccc(C#N)c3)c2)c1	5.22%	4.93%	5.23%
c1cncc(CCNCc2ccc(-c3ccc(CNC4Cc5ccccc5C4)cc3)cc2)c1	5.14%	3.57%	3.87%
CCCCOc1ccc(/C=C/c2ccc(-c3c(C)[nH]c(C)c(Cl)c3=O)s2)cc1	-1.17%	2.35%	-1.25%
Oc1cc(NC[C@@H]2CCC[C@@H]2NCc2ccc(Cl)c(Cl)c2)nc2ccccc12	9.21%	8.79%	7.45%
O=C(c1cccc(-c2ccc(-c3nc4cc(C(F)(F)F)ccc4[nH]3)cc2)c1)N1CCCCC1CN1CCC(O)C1 (stereo not drawn)	0.99%	1.44%	2.26%
Nc1ncc(-c2ccc(NC(=O)Nc3cc(C(F)(F)F)ccc3F)cc2)c(N)n1	-0.9%	0.23%	0.6%
CCC[C@@H]([C@@H](CC1CCCCC1)C(=O)N[C@H](C(=O)Nc1nccs1)[C@@H](C)OCc1ccccc1)N(O)C=O	6.17%	3.62%	2.53%
Cc1ccc(Cc2c(N)nc3nc(N)nc(N)c3c2C)cc1	4.96%	8.67%	6.55%
O=C(c1c(-c2[nH]c3ccccc3c2C(=O)C(F)(F)F)[nH]c2ccccc12)C(F)(F)F	1.75%	0.78%	-1.45%
O=C(C=Cc1ccc(Cl)c(Cl)c1)NC1CCN(CCc2ccccc2)CC1	0.9%	1.06%	-4.41%
CC(O)C(C)(CO)NCc1ccc2c3c(cccc13)-c1ccccc1-2 (stereo not drawn)	15.7%	11.2%	5.35%
C[C@@]12C[C@@H](Nc3nc(NCCc4ccc(O)cc4)nc(N4CCNCC4)n3)C[C@@H](C1)c1cccc(Cl)c1O2	-1.38%	-1.84%	2.14%
CC(C)CNC(=O)c1cncc(-c2ccc(CNCCCc3ccccc3)cc2)c1	0.94%	-0.91%	-0.55%
Cc1c(NCCCNCc2cc(Cl)cc(Cl)c2Cl)[nH]c2ccccc2c1=O	10.6%	9.36%	8.22%
N=C(N)c1ccc(-c2cc3ccc(C(=N)N)cc3[nH]2)cc1	62.9%	62.2%	52.2%
CC(C)[C@H](NC(=O)c1ccc(O)c(-c2ccc(Cl)c(Cl)c2)c1)C(=O)NC1CCCCCC1	0.48%	0.52%	-4.76%
CCN1CCN(CC(O)CNC(=O)Nc2ccc(Cl)cc2)CC1 (stereo not drawn)	8.67%	8.82%	6.63%
CCc1cc2c(=O)c(-c3nc(C)cs3)c(N)oc2c(CN2CCCCC2)c1O	3.22%	2.22%	3.34%
O=C(NCCc1cccc(F)c1)c1ccc(N2CCN(c3ccncc3)CC2)cn1	8.21%	4.37%	6.9%
COc1ccc(NC(=O)/C=C/c2ccccc2Cl)cc1OCCN1CCC(N2CCCCC2)CC1	7.74%	7.17%	7.17%

Structure (SMILES)	inhibition [1]	inhibition [2]	inhibition [3]
O=C(Nc1ccc(OC2CCN(Cc3ccsc3)CC2)c(Cl)c1)c1cccs1	7.63%	2.38%	2.85%
CC(C)NCc1ccc(-c2cccc(NC(=O)c3ccc(Cl)cc3)c2)cc1	8.23%	6.77%	7.51%
COc1cc2c(cc1S(=O)(=O)c1ccc(NC(=O)c3ccc4ccccc4c3)cc1)CCN(C)CC2	1.64%	0.19%	-0.44%
CCNC(=O)Nc1ccc(-c2cnc(N)c(-c3nc4ccc(OC)cc4[nH]3)c2)cc1	3.5%	4.42%	3.1%
CC(C)COc1ccc2ccccc2c1CNCCCCCCNCc1c(OCC(C)C)ccc2ccccc12	86.6%	88.5%	27.7%
CC(C)CCN1CCC(Oc2ccc(NC(=O)c3ccccc3)cc2Cl)CC1	1.25%	3.09%	2.86%
Cc1cccc2nc(-c3ccc(-c4ccc(CNCc5cccc(N)c5)cc4)s3)[nH]c12	4.29%	1.98%	2.76%
Clc1cnc2ccc3c(c2c1CCN1CCC(NCc2cc4c(cn2)OCCO4)CC1)OCCO3	27.3%	42.2%	14.9%
O=C(N[C@@H](CC1CCCCC1)C(=O)NCCN1CCOCC1)c1ccc(O)c(-c2ccc(Cl)c(Cl)c2)c1	-0.52%	1.41%	0.27%
COc1ccc(-c2cn3c(C(=O)Nc4ccccc4Cl)c(-c4ccccc4)c4c3n2CCCC4)cc1	0.33%	0.92%	-0.58%
CC(=O)Oc1c(C2C=CCCC2)c(OC(C)=O)c2ccccc2c1OC(C)=O (stereo not drawn)	1.04%	3.27%	1.98%
Cc1cccc2nc(-c3cccc(-c4cccc(CNCCNC(=O)c5ccnn5C)c4)c3)[nH]c12	-1.89%	-1.71%	-2.41%
Cc1nc2c(c(O)c1Cl)-c1ccc(Oc3cccc(C(F)(F)F)c3)cc1C2=O	2.13% and 1.44%	2.5% and 1.39%	1.75% and 2.09%
O=C(Nc1cccc(-c2nn3ccccc3c2-c2ccnc(Nc3ccc(C(=O)N4CCOCC4)cc3)n2)c1)c1c(F)cccc1F	23.1%	7.72%	2.78%
CC1(C)N=C(N)N=C(N)N1c1ccc(Cl)cc1	5.04%	4.91%	4.69%
Cc1cc(Nc2cccc(C(F)(F)F)c2)nc(N)n1	0.43%	0.91%	1.19%
CC(C)C(NC(=O)Cc1cccc2ccccc12)C(=O)Nc1cccc(C#N)c1 (stereo not drawn)	2.08%	3.27%	2.76%
COc1cc2nc(NC3CCN(Cc4ccccc4)CC3)nc(N)c2cc1OC	3.62%	2.22%	13%
CC(C)CCNC(=O)C1Cc2c([nH]c3cc(Br)ccc23)C2(CCN(CCc3ccccc3)CC2)N1 (stereo not drawn)	3.44%	2.47%	-3.76%
CC1CCC(C[C@@H](C(=O)N[C@@H](CCC(=O)N2CCCCC2)C(=O)Nc2nccs2)[C@H](C(C)C)N(O)C=O)CC1 (stereo partly drawn)	3.85%	4.16%	3.44%
COc1ccc(C(C)Nc2nc(N)c3cc(OC)c(OC)cc3n2)cc1 (stereo not drawn)	4.72%	4.66%	4.42%
CON=Cc1ccn(-c2ccc(O)c3c2C[C@H]2C[C@H]4[C@H](N(C)C)C(O)=C(C(N)=O)C(=O)[C@@]4(O)C(O)=C2C3=O)c1	5.15%	4.25%	4.92%
Clc1ccc(-c2cc(-c3csc(Nc4ccncc4)n3)on2)cc1	1.41%	5.17%	1.32%
